Many of the other results were omitted from the sample, so hits are more common in it than they were.
PRC2 inh: inhibitors of human EZH2/PRC2 methyltransferase; Q15910; PRC2 H3K27 methylation, DELFIA TRF, 1 h; inhibition, % at 12.5 µM; 57,000 tested, 0.35% active; AID 651548;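 active = mean inhibition of replicates at least 50% and every single replicate also reaching 50%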;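 note: dimethyl H3K27 on biotinylated H3 21-44 peptide detected by antibody; plate controls were median neutral control wells for no effect and median positive control wells for full effect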
The depositor's hits bear a star.

For COC(=O)c1ccccc1NC(=O)Cn1nc(C(F)(F)F)c2c1CCCCC2 the results were PRC2 inh 9.4.
For C[C@@H]1O[C@@H](O[C@@H]2[C@@H](O)[C@H](Oc3cc(O)c4c(c3)OC(c3ccc(O)cc3)CC4=O)O[C@H](COC3OCC(O)C(O)C3O)[C@H]2O)[C@H](O)[C@H](O)[C@H]1O (some centres undefined) the results were PRC2 inh -14.3.
For Cn1c(SCC(=O)Nc2cccc(Br)c2)nnc1-c1cccs1 the results were PRC2 inh -0.1.
COc1cc(C2OC[C@@H]3[C@@H](c4cc(OC)c(O)c(OC)c4)OC[C@H]23)cc(OC)c1O (some centres undefined) was read as PRC2 inh -26.5.
COc1ccc(C2Oc3c(OC)cc(/C=C/COC4OC(CO)C(O)C(O)C4O)cc3C2CO)cc1OC (centres undefined) was read as PRC2 inh -6.6.
For O=C(CCc1ccc(O)cc1)c1c(O)cc(O)cc1O[C@@H]1O[C@H](CO)[C@@H](O)[C@H](O)[C@H]1O the results were PRC2 inh -4.0.
Screening COC(=O)CCCCCCC(=O)N/N=C/c1ccc([N+](=O)[O-])s1 returned PRC2 inh -4.7.
`CN(C)/C=C/C=C1C(=O)CCCC1=O` gave PRC2 inh 53.6*.
Screening O=C(NO)c1cccc(C(=O)N/N=C/c2ccc(O)c(O)c2)c1 returned PRC2 inh 94.4*.
`Cc1cccc(C(=O)O)c1NC(=O)C(C)Oc1ccc(Cl)cc1Cl` (centres undefined) gave PRC2 inh 4.2.
Screening COc1ccc(/C=C/c2cc(O)cc(O[C@@H]3O[C@H](CO)[C@@H](O)[C@H](O)[C@H]3O)c2)cc1 returned PRC2 inh -0.4.
COc1ccc(CN2C(=O)C(O)(CC(=O)c3ccc(Cl)cc3)c3ccccc32)cc1OC (centres undefined) was read as PRC2 inh -4.5.
For CCC(C)(C)C(=O)N1CCC(C(=O)OC)CC1 the results were PRC2 inh -11.9.
COc1ccc(-c2coc3cc(O[C@@H]4O[C@H](CO)[C@@H](O)[C@H](O)[C@H]4O)cc(O)c3c2=O)cc1 was read as PRC2 inh -17.9.
CN(C)CCCOc1ccc(/C=N/NC(=O)c2ccccc2O)cc1 was read as PRC2 inh 3.5.
For O=C(NCCO)C(=O)NCc1ccco1 the results were PRC2 inh 22.2.
Screening O=C(CC1(O)C(=O)N(Cc2ccccc2)c2ccccc21)c1cc2ccccc2oc1=O (centres undefined) returned PRC2 inh 22.3.
Screening O=C(CSc1nc(O)cc(=O)[nH]1)Nc1ccccc1 returned PRC2 inh -34.5.
`C/C=C/[C@H](CCn1cc(CCO)nn1)[Si](C)(C)c1ccc(OC)cc1` gave PRC2 inh 26.8.
CC(=O)c1ccc(O[C@@H]2O[C@H](CO)[C@@H](O)[C@H](O)[C@H]2O)c(/C=C/C(C)(C)O)c1 was read as PRC2 inh 4.9.
COc1cc(C2c3c(cc(OC)c(O)c3OC)CC(CO)C2COC2OC(CO)C(O)C(O)C2O)cc(OC)c1O (centres undefined) was read as PRC2 inh 100.6*.
`COC1=CC(=O)O[C@@H](CCc2ccccc2)[C@H]1O` gave PRC2 inh -26.0.
`CC(C)(Sc1ccc(CCN(CCCCC2CCCCC2)C(=O)NC2CCCCC2)cc1)C(=O)O` gave PRC2 inh 85.7*.
For CC(Sc1nc(N)c2c3c(sc2n1)COC(C)(C)C3)C(=O)Nc1ccccc1 (centres undefined) the results were PRC2 inh -16.8.
For Cc1cc(Cl)ccc1OCC(=O)Nc1cc(Cl)ccc1C(=O)O the results were PRC2 inh 22.9.
Screening O=C(NO)c1cccc(C(=O)N/N=C/c2ccc3ccccc3c2)c1 returned PRC2 inh 6.2.
O=C(NO)c1cccc(C(=O)N/N=C/c2ccc(F)cc2)c1 was read as PRC2 inh 0.6.
`O=C(N/N=C/c1cc(Cl)cc(Cl)c1O)c1ccccn1` gave PRC2 inh -6.5.
For OC[C@H]1O[C@@H](OC(CCCCc2ccc(O)cc2)CCc2ccc(O)cc2)[C@H](O)[C@@H](O)[C@@H]1O (some centres undefined) the results were PRC2 inh 73.3*.
For CS(=O)(=O)N(CC(=O)Nc1cccc(Cl)c1)c1ccc(Br)cc1 the results were PRC2 inh 3.1.
O=c1c(O[C@@H]2O[C@H](CO)[C@H](O)[C@H](O)[C@H]2O)c(-c2ccc(O)cc2)oc2cc(O)cc(O)c12 was read as PRC2 inh 5.2.
For O=C(Oc1ccc([C@@H]2Oc3cc(O)cc(O)c3C[C@H]2O)cc1O)c1cc(O)c(O)c(O)c1 the results were PRC2 inh 98.8*.
Screening Cc1sc2ncnc(NCCOCCO)c2c1C returned PRC2 inh -18.5.
Screening CCC(Sc1nc(C)cc(C)n1)C(=O)N1c2ccccc2Sc2ccccc21 (centres undefined) returned PRC2 inh 20.1.
For COc1cc(/C=C/c2ccc(OC)cc2OC)cc(OC)c1 the results were PRC2 inh 51.3*.
`COc1cc(OC)c2c(c1O)OC(c1ccccc1)CC2=O` (centres undefined) gave PRC2 inh 72.4*.
